Reference: PubChem BioAssay AID602350 (Broad Institute, 2012)
Potency and affinity values are given separately. The source made the active and inactive calls.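 The calls were made as follows: active = absorbance falls by 30% or more versus neutral controls, with a potency fitted within twice the top valid dose; inconclusive = no clear call, values can overlap the other calls; inactive = change opposite to expected direction, plus the rest.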

Target: Protein disulfide-isomerase (Homo sapiens) (UniProt P07237)
Assay: PDI inhibitors, insulin aggregation turbidity, dose response, biochemical, absorbance, cherry-picked samples (AID 602350);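 also: 0% = neutral controls and -100% = rutin hydrate positive control wells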
Settings: recombinant PDI insulin aggregation, absorbance 650 nm, 90 min; series mostly up to 19.5 µM

Protein disulfide-isomerase (Homo sapiens), sequence (P07237 whole entry, looked up): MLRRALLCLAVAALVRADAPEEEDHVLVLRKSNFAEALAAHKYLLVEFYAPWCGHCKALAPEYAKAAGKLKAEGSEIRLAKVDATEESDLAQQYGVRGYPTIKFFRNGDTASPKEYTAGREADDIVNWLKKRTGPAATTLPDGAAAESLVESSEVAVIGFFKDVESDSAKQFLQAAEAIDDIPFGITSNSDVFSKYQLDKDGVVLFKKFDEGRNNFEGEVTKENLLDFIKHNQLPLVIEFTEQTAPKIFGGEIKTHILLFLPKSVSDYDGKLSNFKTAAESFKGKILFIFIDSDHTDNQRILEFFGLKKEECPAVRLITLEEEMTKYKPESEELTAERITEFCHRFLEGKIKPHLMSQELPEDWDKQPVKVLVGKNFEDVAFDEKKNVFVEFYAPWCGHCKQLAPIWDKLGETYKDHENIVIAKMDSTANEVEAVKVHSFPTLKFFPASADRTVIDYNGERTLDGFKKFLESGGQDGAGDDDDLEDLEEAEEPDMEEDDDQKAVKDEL

Question: With `CC1(C(=O)N2CCCCC2)CCN1C(=O)Cc1ccc(-c2ccccc2)cc1` (centres undefined) as the compound, how does the outcome read?
Answer: Its outcome is “inactive”.

Question: With `c1ccc(Cn2nnc3c(Nc4ccc5c(c4)OCO5)nc(C4CC4)nc32)cc1` as the compound, how does the outcome read?
Answer: Its outcome is “inactive”.

Question: For `NC1=NC[C@H](Cc2ccc(O)cc2)N1CC1CCCCC1`, which outcome is on record?
Answer: The outcome was “inactive”.

Question: `O=C(NC1CCCCC1)C1CCN(S(=O)(=O)c2cccs2)CC1` was tested. Which outcome did it give?
Answer: The outcome was “inactive”.

Question: With `CC1(C(=O)Nc2cccc3c2CCCC3)CCN1C(=O)c1cccc(F)c1` (centres undefined) as the compound, how does the outcome read?
Answer: The outcome was “inactive”.

Question: For `COC(=O)c1ccc(NC(=S)NCCc2cccc(C)c2)cc1`, which outcome is on record?
Answer: The outcome was “inactive”.

Question: With `Cc1ccc(C)c(NS(=O)(=O)c2c(C)nn(C)c2C)c1` as the compound, how does the outcome read?
Answer: The outcome was “inactive”.

Question: `O=C(Nc1cccc(S(=O)(=O)Nc2ccc(SC(F)F)cc2)c1)C1CCC1` was tested. Which outcome did it give?
Answer: Its outcome is “inactive”.

Question: For `CC[C@]12c3[nH]c4cc(-c5ccco5)ccc4c3CCN1C(=O)[C@@H](CC(=O)NCCCOC)C[C@@H]2C(=O)N1CCN(C(=O)C2CC2)CC1`, which activity change, negative = inhibition is on record?
Answer: The activity change, negative = inhibition was 0.067% [at 2.1 µM] (inactive).

Question: For `Cc1ccc(S(=O)(=O)N(C)c2ccc(OC(=O)COc3ccccc3)cc2)cc1`, which outcome is on record?
Answer: The outcome was “inactive”.

Question: How did the outcome turn out when `O=C1[C@@H]2C(Cc3ccc(O)cc3)NC3(C(=O)Nc4ccc(F)cc43)[C@@H]2C(=O)N1c1ccccc1` (some centres undefined) was run?
Answer: The outcome was “inactive”.

Question: Which outcome does the source give for `O=C(/C=C/c1ccccc1)Nc1scc(-c2ccccc2)c1C(=O)O` here?
Answer: The outcome was “inactive”.

Question: `O=C(NCc1ccncc1)Nc1cc(Cl)ccc1Cl` was tested. Which outcome did it give?
Answer: The outcome was “inactive”.

Question: With `O=C1CCC(=O)N1CCc1c[nH]c2ccccc12` as the compound, how does the outcome read?
Answer: The outcome was “inactive”.

Question: With `O=C(NCc1cccs1)C1CC(c2ccc(F)cc2)=NO1` (centres undefined) as the compound, how does the outcome read?
Answer: The outcome was “inactive”.

Question: `Cc1ccc(C2=Nc3ccccc3SC(c3cccc([N+](=O)[O-])c3)C2)cc1` (centres undefined) was tested. Which outcome did it give?
Answer: Its outcome is “inactive”.

Question: `CCCCC(=O)OC1CCC2C3CCc4cc(O)ccc4C3CCC12C` (centres undefined) was tested. Which outcome did it give?
Answer: The outcome was “inactive”.

Question: With `CCOC(=O)C1(CCOc2ccccc2)CCN(Cc2ccccc2O)CC1` as the compound, how does the outcome read?
Answer: The outcome was “inactive”.

Question: How did the outcome turn out when `Cc1ccc(-c2cc(C(=O)NNC(=O)c3csc(N4CCOCC4)n3)c3ccccc3n2)cc1` was run?
Answer: Its outcome is “inactive”.

Question: For `O=C(Cc1ccccc1)Nc1cccc(C(=O)N/N=C/c2ccco2)c1`, which outcome is on record?
Answer: The outcome was “inactive”.

Question: How did the outcome turn out when `CCCn1nnnc1NC(=O)c1cccs1` was run?
Answer: Its outcome is “inactive”.

Question: How did the outcome turn out when `Cc1ccc(N2CC(C(=O)Nc3nc4ccc(S(C)(=O)=O)cc4s3)CC2=O)cc1` (centres undefined) was run?
Answer: The outcome was “inactive”.

Question: Which outcome does the source give for `O=C(NCc1ccccc1CN1CCCC1)c1cc2ccccc2o1` here?
Answer: The outcome was “inactive”.

Question: How did the outcome turn out when `CN1CCN(C(=O)CSc2nnc(COc3ccc(Cl)cc3)o2)CC1` was run?
Answer: Its outcome is “inactive”.

Question: For `CCOc1cc(N2CCOCC2)c(OCC)cc1NC(=O)Cc1ccccc1OC`, which outcome is on record?
Answer: The outcome was “inactive”.

Question: `Cc1nnc(N/N=C/c2ccc(-c3ccccc3F)o2)n1N` was tested. Which outcome did it give?
Answer: Its outcome is “inactive”.

Question: Which outcome does the source give for `O=C(N/N=C/c1ccc(O)cc1)NC12CC3CC(CC(C3)C1)C2` here?
Answer: Its outcome is “inactive”.

Question: For `COc1ccc(N(CC(=O)NCCSC2CCCCC2)S(=O)(=O)c2ccccc2)c(OC)c1`, which outcome is on record?
Answer: Its outcome is “inactive”.

Question: `CC1CCCN(c2cc3c(cc2[N+](=O)[O-])C(=O)N(c2ccccc2)C3=O)C1` (centres undefined) was tested. Which outcome did it give?
Answer: Its outcome is “inactive”.

Question: For `O=C1NC[C@H](Cc2ccccc2)N(C[C@H]2CCCN2C[C@H](Cc2ccc(O)cc2)N2C[C@H](Cc3ccc(O)cc3)N(CC3CCCCCC3)C(=O)C2=O)C1=O`, which outcome is on record?
Answer: Its outcome is “inactive”.

Question: How did the outcome turn out when `Cc1nc(C(=O)Nc2cccc(Cl)c2Cl)nn1-c1cc(OC(C)C)c(Cl)cc1Cl` was run?
Answer: The outcome was “inactive”.

Question: How did the outcome turn out when `Cc1c(C(=O)N2CCOCC2)sc2ncn(CC(=O)N3CCC(C)CC3)c(=O)c12` was run?
Answer: The outcome was “inactive”.

Question: `COc1cc2c(cc1OC)C(C)N(CC(=O)Nc1ccc(S(=O)(=O)N3CCCC3)cc1)CC2` (centres undefined) was tested. Which outcome did it give?
Answer: The outcome was “inactive”.

Question: Which outcome does the source give for `CCN1CCN(Cc2ccc(NC(=O)c3cc(NC(=O)c4cc(-c5ccc(OC)cc5)n[nH]4)cc(OC)c3)cc2C(F)(F)F)CC1` here?
Answer: The outcome was “inactive”.

Question: How did the outcome turn out when `Cn1c(=O)n(CCCOc2ccc(Br)cc2)c2ccccc21` was run?
Answer: The outcome was “inactive”.

Question: With `C[C@]12CC[C@@H]3c4ccc(O)cc4C(=O)C[C@H]3[C@@H]1CC[C@@H]2O` as the compound, how does the outcome read?
Answer: The outcome was “inactive”.

Question: Which outcome does the source give for `CCOc1ccc(/C=N/OC(C)C(=O)NCc2ccc3c(c2)OCO3)cc1` (centres undefined) here?
Answer: The outcome was “inactive”.

Question: For `CC1(C(=O)Nc2ccc3c(c2)OCCO3)CCN1C(=O)C1(c2ccc(Cl)cc2)CC1` (centres undefined), which outcome is on record?
Answer: Its outcome is “inactive”.

Question: `CCCCNC(=O)CCn1c(=O)c2ccccc2n(CC(=O)Nc2ccccc2OCC)c1=O` was tested. Which outcome did it give?
Answer: The outcome was “inactive”.
